According to PubChem BioAssay (Tox21):
“And” between values parts separate entries of the source, which are not always exact repeats. Equal values may be shown once. Results filed as inconclusive are left out. The source made the active and inactive calls. Calls follow the shape of the dose curve; as a rule, active = well fitted curve in the direction sought with a large enough effect in the repeat runs; inconclusive = weak or mixed curves; inactive = no such curve, though single readings can be large; an effect the other way counts as inactive or inconclusive.

Columns and labels:
[1] = A CellTox Green Cytotoxicity Assay to monitor cytotoxicity in HepG2 cells - 0 hour (AID 1224882); also: nearly all actives have a fitted effect of over 35% in size
Method in brief: (§1)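 Measurements at 0, 8, 16, 24, 32 and 40 h of treatment captured CellTox Green fluorescence in HepG2 cells that had been co-plated with reagent and preincubated 5 h at 37 C/5% CO2.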

[2] = A CellTox Green Cytotoxicity Assay to monitor cytotoxicity in HepG2 cells - 32 hour (AID 1224883); also: nearly all actives have a fitted effect of over 50% in size; also: potency is read from the fitted curve at half-maximal effect
Method in brief: as §1

[3] = A CellTox Green Cytotoxicity Assay to monitor cytotoxicity in HEK293 cells - 8 hour (AID 1224884); also: nearly all actives have a fitted effect of over 35% in size
Method in brief: (§2)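 Tox21 screen in HEK293: membrane-impermeant cyanine dye fluoresces on binding dead-cell DNA; compound pinned 5 h post-seeding, plates held at 37 C, signal read repeatedly through 40 h.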

[4] = qHTS RealTime-Glo MT Cell Viability Assay in HepG2 cells - 16 hour (AID 1224885); also: nearly all actives have a fitted effect of over 50% in size; also: potency is read from the fitted curve at half-maximal effect
Method in brief: (§3)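 Cell number in HepG2 cultures estimated from NanoLuc luminescence generated by metabolic reduction of a prosubstrate by living cells. The homogeneous, nonlytic format allowed repeated reads at 0, 8, 16, 24, 32 and 40 h of compound exposure.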

[5] = qHTS RealTime-Glo MT Cell Viability Assay in HEK293 cells - 24 hour (AID 1224886); also: nearly all actives have a fitted effect of over 50% in size; also: potency is read from the fitted curve at half-maximal effect
Method in brief: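 Homogeneous bioluminescent viability format in HEK293 cells (600 cells/well). Following 5 h at 37 C/5% CO2, 23 nL compound was pintooled; the signal was measured repeatedly during 40 h incubation.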

[6] = qHTS RealTime-Glo MT Cell Viability Assay in HEK293 cells - 8 hour (AID 1224887); also: nearly all actives have a fitted effect of over 50% in size; also: potency is read from the fitted curve at half-maximal effect
Method in brief: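 HEK293 + NanoLuc + prosubstrate, 600 cells/well; 5 h, 37 C/5% CO2; compound 23 nL in DMSO by pintool; 37 C; luminescence read at 0, 8, 16, 24, 32 and 40 h time points.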

[7] = A CellTox Green Cytotoxicity Assay to monitor cytotoxicity in HEK293 cells - 16 hour (AID 1224888); also: nearly all actives have a fitted effect of over 35% in size
Method in brief: as §2

[8] = A CellTox Green Cytotoxicity Assay to monitor cytotoxicity in HepG2 cells - 8 hour (AID 1224890); also: nearly all actives have a fitted effect of over 45% in size
Method in brief: as §1

[9] = qHTS assay to identify small molecule antagonists of the estrogen receptor alpha (ER-alpha) signaling pathway using the BG1 cell line in the presence of 0.1 nM 17-beta-estradiol - cell viability counter screen (AID 1259241); also: nearly all actives have a fitted effect of over 40% in size; also: potency is read from the fitted curve at half-maximal effect
Method in brief: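 VM7Luc4E2, 4,000 cells/well, phenol red-free medium + 10% charcoal-stripped FBS; 24 hr plating; cpd + 0.1 nM E2 final, 22 hr 37C/5% CO2; CellTiter-Fluor 30 min, fluorescence.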

[10] = qHTS RealTime-Glo MT Cell Viability Assay in HepG2 cells - 0 hour (AID 1224889); also: nearly all actives have a fitted effect of over 50% in size
Method in brief: as §3

Measured: Potency

CCCCCCCCP(=O)(O)O
inactive: [1] | [2] | [3] | [4] | [5] | [6] | [7] | [8] | [9]

CN(C)c1ccc(N=O)cc1
active: [2] 39 µM | [4] 55.1 µM and 43.6 µM | [5] 15.5 µM and 24.5 µM | [6] 15.5 µM and 21.9 µM | [9] 61.3 µM
inactive: [1] | [3] | [7] | [8]

CCCC[N+]1(C)[C@@H]2CC(OC(=O)[C@H](CO)c3ccccc3)C[C@H]1[C@@H]1O[C@@H]12 (some centres not stated)
inactive: [1] | [2] | [3] | [4] | [5] | [6] | [7] | [8] | [9]

CC(C)c1ccc(NC(=O)N(C)C)cc1
inactive: [1] | [2] | [3] | [4] | [5] | [6] | [7] | [8] | [9]

C1CCNCC1
inactive: [1] | [2] | [3] | [4] | [5] | [6] | [7] | [8] | [9]

O=[N+]([O-])O[C@H]1CO[C@H]2[C@@H]1OC[C@H]2O[N+](=O)[O-]
inactive: [1] | [2] | [3] | [4] | [5] | [6] | [10] | [8] | [9]

CCCCCCCCCCCCN(C)C
inactive: [1] | [2] | [3] | [4] | [5] | [6] | [10] | [8] | [9]

c1ccc2c(c1)-c1cccc3cccc-2c13
inactive: [1] | [2] | [3] | [4] | [5] | [6] | [10] | [8] | [9]

CCOP(=S)(OCC)Oc1ccc(S(C)=O)cc1 (configuration not stated)
inactive: [1] | [2] | [3] | [4] | [5] | [6] | [7] | [8] | [9]

CCCCC(CC)CO[N+](=O)[O-] (configuration not stated)
inactive: [1] | [2] | [3] | [4] | [5] | [6] | [7] | [8] | [9]

CCN(C(C)=O)c1cccc(-c2ccnc3c(C#N)cnn23)c1
inactive: [1] | [2] | [3] | [4] | [5] | [6] | [7] | [8] | [9]

O=C=NC1CCCCC1
inactive: [1] | [2] | [3] | [4] | [5] | [6] | [7] | [8] | [9]

N#CC(C#N)=C(C#N)C#N
inactive: [1] | [2] | [3] | [4] | [5] | [6] | [7] | [8] | [9]

C=CC(C)(CCC=C(C)C)OC(=O)c1ccccc1N (configuration not stated)
inactive: [1] | [2] | [3] | [4] | [5] | [6] | [7] | [8] | [9]

CC[N+]1(C)CCCC(OC(=O)C(O)(c2ccccc2)c2ccccc2)C1 (configuration not stated)
inactive: [1] | [2] | [3] | [4] | [5] | [6] | [10] | [8] | [9]

CCCCC(CC)COC(=O)c1c(Br)c(Br)c(Br)c(Br)c1C(=O)OCC(CC)CCCC (configuration not stated)
inactive: [1] | [2] | [3] | [4] | [5] | [6] | [10] | [8] | [9]

O=C1CC[C@@]2(O)[C@H]3Cc4ccc(O)c5c4[C@@]2(CCN3CC2CC2)[C@H]1O5
inactive: [1] | [2] | [3] | [4] | [5] | [6] | [10] | [8] | [9]

Nc1cccc2ccccc12
inactive: [1] | [2] | [3] | [4] | [5] | [6] | [7] | [8] | [9]

COc1cc(CC#N)cc(OC)c1OC
inactive: [1] | [2] | [3] | [4] | [5] | [6] | [10] | [8] | [9]

CCCC(C)(COC(N)=O)COC(=O)NC(C)C (configuration not stated)
inactive: [1] | [2] | [3] | [4] | [5] | [6] | [10] | [8] | [9]

CC(Cc1ccccc1)NCc1ccccc1Cl (configuration not stated)
inactive: [1] | [2] | [3] | [5] | [6] | [7] | [10] | [8] | [9]

CC(C)CCCCCCCOC(=O)c1ccccc1C(=O)OCCCCCCCC(C)C
inactive: [1] | [2] | [3] | [5] | [6] | [7] | [10] | [8] | [9]

CCCCC1C(=O)NC(=O)N(C2CCCCC2)C1=O (configuration not stated)
inactive: [1] | [2] | [3] | [5] | [6] | [7] | [10] | [8] | [9]
